Assays:
Assay in all cases: PBM binding z-score (relative to random genomic background probes); higher = stronger binding; sequences stand for … in GC…GCGATTGACAGCGTAGAATGAAGG
[1] = tested on: PPARg:RXRa DBDmut IVT, anti-RXR (DBD mutation: RXRa K156A/R161A, NR concentration 270 nM, RXRa partner concentration 90 nM)
How it was run: (§1)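 Binding buffer was PBS pH 7.4 with 2% milk, 0.02% Triton X-100, 1 mM DTT, 0.2 mg/mL BSA and 0.4 mg/ml salmon testes DNA. In it, ligand-free nuclear receptor dimers were incubated 1 h on custom Agilent 4×180K protein-binding microarrays carrying double-stranded probes. Antibodies against each partner (one per run) detected binding, and z-scores were calculated against random background probes after regression normalization of scanned fluorescence.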

[2] = tested on: PPARg:RXRa IVT, anti-PPARg (NR concentration 270 nM, RXRa partner concentration 90 nM)
How it was run: as §1

[3] = tested on: PPARg DBDmut:RXRa IVT, anti-PPARg (DBD mutation: PPARg1 K132A/R137A, NR concentration 270 nM, RXRa partner concentration 90 nM)
How it was run: as §1

[4] = tested on: PPARg DBDmut IVT, anti-PPARg (DBD mutation: PPARg1 K132A/R137A, NR concentration 270 nM)
How it was run: as §1

[5] = tested on: PPARg homodimer (NR concentration 180 nM)
How it was run: as §1

[6] = tested on: PXR:RXRa (NR concentration 270 nM, RXRa partner concentration 90 nM)
How it was run: as §1

[7] = tested on: PXR homodimer (NR concentration 270 nM)
How it was run: as §1

[8] = tested on: RARa:RXR (NR concentration 270 nM, RXRa partner concentration 90 nM)
How it was run: as §1

[9] = tested on: RARa homodimer (NR concentration 270 nM)
How it was run: as §1

[10] = tested on: RARb:RXRa (NR concentration 270 nM, RXRa partner concentration 90 nM)
How it was run: as §1

[11] = tested on: RARb homodimer (NR concentration 270 nM)
How it was run: as §1

[12] = tested on: RARg:RXRa (NR concentration 270 nM, RXRa partner concentration 90 nM)
How it was run: as §1

[13] = tested on: RARg homodimer (NR concentration 270 nM)
How it was run: as §1

[14] = tested on: RXRa DBDmut IVT, anti-RXR (DBD mutation: RXRa K156A/R161A, NR concentration 90 nM)
How it was run: as §1

[15] = tested on: RXRa homodimer (NR concentration 180 nM)
How it was run: as §1

[16] = tested on: THRa:RXRa (NR concentration 90 nM, RXRa partner concentration 90 nM)
How it was run: as §1

[17] = tested on: THRa homodimer (NR concentration 90 nM)
How it was run: as §1

[18] = tested on: VDR homodimer (NR concentration 270 nM)
How it was run: as §1

Row | Sequence | PBM binding z-score [1] | PBM binding z-score [2] | PBM binding z-score [3] | PBM binding z-score [4] | PBM binding z-score [5] | PBM binding z-score [6] | PBM binding z-score [7] | PBM binding z-score [8] | PBM binding z-score [9] | PBM binding z-score [10] | PBM binding z-score [11] | PBM binding z-score [12] | PBM binding z-score [13] | PBM binding z-score [14] | PBM binding z-score [15] | PBM binding z-score [16] | PBM binding z-score [17] | PBM binding z-score [18]
1 | AGAATGAGGTTATACTTAGATCAGGGAAGAAAGT | 2.72 | 2.03 | 1.21 | 1 | 1.21 | 1.02 | 0.666 | 1.38 | 1.18 | 1.3 | 0.8 | 1.56 | 1.14 | 1.87 | 1.87 | 1.96 | 0.882 | 0.999
2 | CCTAGTTGGTCAGGAGGTCTCACACCGGATATGA | 0.196 | 1.02 | -0.277 | 0.59 | 1.25 | -0.0259 | 0.521 | 0.0681 | 1.06 | 0.838 | 1.11 | 0.617 | 0.718 | -0.451 | 0.298 | 0.191 | 0.505 | 0.261
3 | GATACAGAGTCAAGGCCAGAGTACGCGTATTGAT | -0.108 | -0.0303 | 0.127 | -0.418 | -0.301 | -0.285 | -0.253 | -0.181 | -1.07 | 0.288 | 0.0594 | 0.0796 | 0.345 | -0.102 | 0.116 | 0.0889 | -0.438 | -0.0653
4 | ATACCAAGGTGATCGTGAGGTTGTTGATACTAAC | 0.768 | 0.997 | 0.831 | 0.892 | 0.541 | 0.741 | 0.299 | 0.978 | 0.0495 | 0.63 | 0.567 | 0.576 | 0.356 | 0.169 | 0.593 | 1.89 | 0.949 | 0.36
5 | GCGACTGGGGCATCAGCTGGTTACCATAACTTAA | 3.64 | 3.01 | -1.02 | -0.691 | -0.402 | -0.444 | -1.17 | -0.536 | -1.25 | 0.475 | 0.0831 | 0.0774 | 0.0488 | -0.446 | -0.273 | -0.306 | -0.655 | -0.58
6 | TGAATGAGGTTATAAGGTCAGGGAACGTTGCAAA | 2.58 | 4.37 | 1.54 | 1.21 | 2.82 | 4.17 | 0.241 | 5.68 | 0.814 | 3.88 | 4 | 5.81 | 4.21 | 1.11 | 5.44 | 4.24 | 3.73 | 1.88
7 | TCGAGTAGGTTAGGGGCACTCAGAATGGCGTCGA | 1.87 | 1.32 | -0.303 | -1.43 | 0.271 | 0.155 | -0.021 | 0.491 | -0.62 | 0.927 | 0.798 | 0.322 | 0.17 | 0.247 | 0.488 | 0.572 | 0.0941 | 0.0717
8 | TCATATAGGTAAAGTTGAAAGTCGAACGATATGA | 3.68 | 2.66 | 1.6 | 1.18 | 0.5 | 0.661 | 0.0596 | 0.908 | 0.307 | 1.08 | 0.521 | 0.699 | 0.882 | 1.02 | 1.15 | 0.311 | -0.665 | 0.121
9 | CCTACTGGGCCAAGGTCATTTATCAGTCAAAGCA | 3.45 | 4.56 | -0.913 | -0.873 | 1.83 | 3.22 | 1.73 | 3.28 | 0.0192 | 3.15 | 3.46 | 3.47 | 2.79 | 1.61 | 3.07 | 3.27 | 2.44 | 3.42
10 | AATACAGGGTCACCGTAGGCCAGAGTACGCACAG | 3.34 | 4.88 | 1.63 | 0.332 | 2.04 | 4.97 | 0.366 | 5.28 | 0.752 | 4.8 | 3.94 | 6.08 | 5.9 | 2.62 | 7.11 | 4.55 | 1.77 | 2.81
11 | ATATGTAGGTTATCGGGTCATCCAGTTTGCGCAT | 7.5 | 7.73 | 3.61 | 3.11 | 3.09 | 3.98 | 5.45 | 4.35 | 1.79 | 2.96 | 3.46 | 3.7 | 2.8 | 1.33 | 3.78 | 3.68 | 3.07 | 3.89
12 | ACTATCAGTTGACTTAGGGCAACCGATACGACGC | -0.371 | 0.386 | 0.456 | 0.545 | 0.231 | -0.0461 | 0.241 | 0.465 | 0.08 | 0.877 | 0.986 | 0.641 | 1.1 | 0.226 | 0.399 | 1.46 | 0.315 | 0.169
13 | CAGACTAGGTCAGGGCCAGTATAGGAGGAACGTT | 5.95 | 6.11 | 0.269 | 0.382 | 0.388 | 0.0784 | -0.249 | 0.723 | -0.255 | 3.12 | 2.28 | 2.67 | 3.34 | -0.345 | 1.3 | 1.65 | 0.0626 | -0.295
14 | CGTCCAAGGTCAATGCTAGGTCATTGAAAGCATT | 3.36 | 3.99 | 1.51 | 0.205 | 6.45 | 5.79 | 3.15 | 6.69 | 1.7 | 5.19 | 4.92 | 7.82 | 7 | 3.83 | 6 | 4.65 | 3.74 | 4.05
15 | GCTAGCAGGCCATTTGGGTCACCCAATGACGGGC | 1.07 | 2.71 | -0.843 | -0.885 | -0.136 | 0.692 | 0.0143 | 1.02 | -0.844 | 1.62 | 2.08 | 1.52 | 1.58 | -0.734 | 1.16 | 2.19 | 0.834 | 0.435
16 | ATATGTAGGTTACACCCGGGTCATTCAGGCTATG | 7.06 | 7.68 | 2.55 | 1.68 | 1.71 | 3.62 | 1.57 | 3.89 | 0.619 | 2.35 | 3.06 | 3.97 | 2.06 | 0.528 | 3.23 | 3.77 | 2.45 | 2.67

Source: the supplement of paper PMC6555819
